Assay results published in PubChem BioAssay AID1981 (Southern Research Specialized Biocontainment Screening …, 2009).
In all, about 2,200 compounds went through this assay and about 480 (22%) were called active. No rule for the calls is given here. Not all results are given here. Results with a measured potency or affinity are listed apart.

Assay: S. Typhimurium GFP fluorescence modified counterscreen for PhoP regulon inhibitor project dose response (AID 1981)
Details: 4 h; series mostly up to 150 µM

Row | SMILES | outcome
1 | Cc1nc(SCC(=O)NC(C)c2ccccc2)c2oc3ccccc3c2n1 (stereo unspecified) | inactive
2 | CCCN(CCC)CCCNS(=O)(=O)c1ccc2c(c1)oc(=O)n2C | inactive
3 | NC(=O)c1ccccc1NC(=O)/C=C/C(=O)O | inactive
4 | O=C(/C=C/c1ccccc1)N1CCN(c2c(Cl)cccc2[N+](=O)[O-])CC1 | inactive
5 | C=CCn1c(C)cc(C(=O)CSc2nc(N)cc(N)n2)c1C | inactive
6 | Clc1ccc(Nc2ncnc3c2cnn3-c2ccccc2)cc1 | inactive
7 | CCCNC(=O)CN(C1CCCCC1)S(C)(=O)=O | inactive
8 | CCCCC(=O)NCCNC(=O)c1cc(OCC(F)(F)F)ccc1OCC(F)(F)F | inactive
9 | Cn1c(COc2ccccc2)nnc1SCc1nc2ccccc2[nH]1 | inactive
10 | Cc1ccc(C)c(/C=C/C(=O)c2ccccc(=O)c2O)c1 | inactive
11 | COc1ccc(C2=Nc3nc(-c4ccccc4)cn3C(c3ccc(OC)cc3)C2)cc1 (stereo unspecified) | inactive
12 | N/C(=N\OC(=O)N1c2ccccc2Sc2ccccc21)c1ccccc1 | inactive
13 | CCc1nn2cc(C(=O)c3cc(Cl)ccc3O)cnc2c1-c1ccc(F)cc1 | inactive
14 | CCN(C(C)=O)c1nc(CSc2nnc(NC(C)C)s2)cs1 | inactive
15 | CC1CCC(NC(=O)C2c3ccccc3C(=O)N2Cc2cccs2)CC1 (stereo unspecified) | inactive
16 | Cn1ncc(Br)c1C(=O)NCc1cccs1 | inactive
17 | O=C(CSc1nnc(-c2ccc(Br)cc2)o1)Nc1cccc2ccccc12 | inactive
18 | O=C(Oc1c(Br)cc([N+](=O)[O-])cc1Br)c1cccnc1 | inactive
19 | O=C(Nc1ccc(F)cc1)c1ccccc1F | inactive
20 | O=C(CNc1ccccc1)Nc1ccc(F)cc1 | inactive
21 | O=C(CCCN1C(=O)CCC1=O)Nc1ccc2c(c1)OCCO2 | inactive
22 | CC(C)(C)c1nn(-c2ccccc2)c2[nH]c(=O)c(CNCc3ccco3)cc12 | inactive
23 | O=P(Cc1cc[n+]([O-])cc1)(c1ccccc1)c1ccccc1 | inactive
24 | CCCS(=O)(=O)N1CCCC(C(=O)N2CCN(c3ccccn3)CC2)C1 (stereo unspecified) | inactive

Row | SMILES | outcome
25 | COc1ccc(-c2cn[nH]c2-c2ccc(OCc3ccc([N+](=O)[O-])cc3)cc2O)cc1 | inactive
26 | CC(Oc1ccc(Cl)cc1)c1ccnn1S(=O)(=O)c1ccccc1 (stereo unspecified) | inactive
27 | CCOC(=O)c1cc2sc(C)cc2n1CC(=O)NCc1ccc(F)cc1 | inactive
28 | Cc1ccc(C(C)C)cc1C(=O)CC1(O)C(=O)N(C)c2ccccc21 (stereo unspecified) | inactive
29 | CCn1ncc(/C=C/C(=O)NCc2cn(C)nc2C)c1C | inactive
30 | COc1ccc(OC)c(NC(=O)c2ccccc2NS(=O)(=O)c2cccc3cccnc23)c1 | inactive
31 | COC(=O)COc1ccc(S(=O)(=O)Nc2ccccc2SC)cc1 | inactive
32 | O=C(CSc1ncn[nH]1)Nc1cccc2ccccc12 | inactive
33 | O=S(=O)(Nc1ccc(N=Nc2ccc(O)c3ccccc23)cc1)c1ccccc1 | inactive
34 | CCn1c(CNC(=O)c2cccc(C)c2)nc2ccccc21 | inactive
35 | S=c1nc(-c2ccccc2)oc2c1CCCC2 | inactive
36 | CCC(=O)c1cn(Cc2ccc(C#N)cc2)c2ccccc12 | inactive
37 | O=c1c2oc3ccccc3c2ncn1Cc1ccc(Cl)cc1 | inactive
38 | Cc1[nH]n(-c2ncc(-c3ccc(Cl)cc3)s2)c(=O)c1C(c1ccc(Cl)cc1)C(C#N)C#N (stereo unspecified) | inactive
39 | Cc1ccc(-n2nc(C)c(C3C(C#N)=C(N)Oc4c3c(=O)oc3ccccc43)c2Cl)cc1 (stereo unspecified) | inactive
40 | Cc1snc(S(=O)(=O)/C(C#N)=N\Nc2ccccc2)c1C#N | inactive
41 | COc1ccc(CCC(=O)N2CCC3(CC2)OCCO3)cc1 | inactive
42 | CC1OC(Nc2cccc3ccccc23)C(O)C(O)C1O (stereo unspecified) | inactive
43 | O=C(Nc1ccc2snnc2c1)Nc1cccc2ccccc12 | inactive
44 | CC(C(=O)Nc1cc([N+](=O)[O-])ccc1Cl)N1CCN(c2ccccc2O)CC1 (stereo unspecified) | inactive
45 | CCCCNC(=O)Oc1cccc(N2CCCC2=O)c1 | inactive
46 | CCOC(=O)c1sc(NC(=O)Nc2ccc(Cl)cc2)cc1C | inactive
47 | Cc1ccnc2nc(C(=O)Nc3ccc4c(c3)OCO4)nn12 | inactive
48 | CC(C)c1ccc(NC(=O)Nc2cc3sccc3n2C)cc1 | inactive

Row | SMILES | outcome
49 | CCOC(=O)CN(C)Cc1c[nH]c2ccccc12 | inactive
50 | O=c1[nH][nH]c(-c2ccccc2O)c1C(C[N+](=O)[O-])c1cccc(Cl)c1 (stereo unspecified) | inactive
51 | CCCc1[nH][nH]c(=O)c1C(c1ccc(Br)cc1)C(C#N)C#N (stereo unspecified) | inactive
52 | Cc1[nH][nH]c(=O)c1C(c1ccc(O)c([N+](=O)[O-])c1)c1c(C)[nH][nH]c1=O | inactive
53 | CCCCCC(=O)Nc1ccc2ccccc2c1 | inactive
54 | O=C(CSc1nnc(-c2ccc(O)cc2)n1-c1ccccc1)CC(=O)Nc1ccccc1 | inactive
55 | O=C(O)CCc1nnc2n(Cc3ccc(F)cc3)c(=O)c3ccccc3n12 | inactive
56 | COc1cc(CNc2ccc(CNc3ncn[nH]3)cc2)ccc1OCC(=O)NC(C)(C)C | inactive
57 | O=S(=O)(NCc1ccccc1)c1cccc(S(=O)(=O)N2CCOCC2)c1 | inactive
58 | Cn1c(CC(=O)Nc2ccc(Cl)c(Cl)c2)nnc1SCC(=O)Nc1nccs1 | inactive
59 | O=C(COC(=O)c1n[nH]c2ccccc12)NC(=O)NC12CC3CC(CC(C3)C1)C2 | inactive
60 | Oc1ccc(C=Nc2cccc3ncccc23)c(O)c1 | inactive
61 | O=C(COc1ccccc1)NC(=S)Nc1ccc2c3c(cccc13)CC2 | inactive
62 | Cc1c(C)n(Cc2ccccc2)c2ncnc(NN)c12 | inactive
63 | O=C(NCCCN1CCCC1=O)c1ccc(Cl)c(NS(=O)(=O)c2ccc(F)cc2)c1 | inactive
64 | Cc1ccc(NC(=O)C(=O)NCCOc2ccccc2Cl)cc1 | inactive
65 | CN(CCC(=O)Nc1ccc(Br)cc1)Cc1ccccc1 | inactive
66 | COc1ccccc1CC(=O)N1CCN(c2ccccn2)CC1 | inactive
67 | COC(=O)c1ccc2nc(C(F)(F)F)[nH]c2c1 | inactive
68 | O=c1cc(-c2ccc([N+](=O)[O-])cc2)nc2cc(-c3ccc(Cl)cc3)[nH]n12 | inactive
69 | COC(=O)c1c(C(=O)OC)c(-c2cccc(C)c2)n2c1CS(=O)(=O)C2 | inactive
70 | O=C(NCc1ccc2c(c1)OCO2)c1ccc(-n2cnnn2)cc1 | inactive
71 | COC(=O)c1ccccc1NC(=O)CS(=O)(=O)Cc1nc(-c2ccc(C)cc2)oc1C | inactive
